In the supplement of paper PMC6897291:

Test system: U-2932
Test: growth inhibition by drug plus 177Lu-lilotomab satetraxetan (1 - RLU/untreated control) (fraction); higher = stronger inhibition
Settings: 177Lu-lilotomab satetraxetan 1 ug/ml
Procedure, shortened: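 Compound doses on the pre-printed Selleck Cambridge Cancer Compound library plates were 10/100 nM for RIVA cells and 10/1,000 nM for U-2932 cells, seeded at 3,000 cells/well. Before seeding, cells were washed after 18 h with or without a radiolabelled anti-CD37 antibody conjugate (~600 MBq/mg; 0.5 µg/ml RIVA, 1 µg/ml U-2932). Growth inhibition was derived from RealTime-Glo luminescence relative to untreated no-drug control wells. Readings were taken daily starting on day 3, each after 1 h at 37°C, and each well's RLU was divided by the mean of 48 such wells per plate and subtracted from 1.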

| Structure (SMILES) | growth inhibition by drug plus 177Lu-lilotomab satetraxetan (10 nM, time (day): 3) | growth inhibition by drug plus 177Lu-lilotomab satetraxetan (10 nM, time (day): 4) | growth inhibition by drug plus 177Lu-lilotomab satetraxetan (10 nM, time (day): 5) | growth inhibition by drug plus 177Lu-lilotomab satetraxetan (10 nM, time (day): 6) | growth inhibition by drug plus 177Lu-lilotomab satetraxetan (1000 nM, time (day): 3) | growth inhibition by drug plus 177Lu-lilotomab satetraxetan (1000 nM, time (day): 4) | growth inhibition by drug plus 177Lu-lilotomab satetraxetan (1000 nM, time (day): 5) | growth inhibition by drug plus 177Lu-lilotomab satetraxetan (1000 nM, time (day): 6) |
| --- | --- | --- | --- | --- | --- | --- | --- | --- |
| C=C1C[C@@H]2[C@H](CC[C@]3(C)C(=O)CC[C@@H]23)[C@@]2(C)C=CC(=O)C=C12 [Exemestane] | 0.052 | 0.106 | 0.138 | 0.169 | -0.0113 | 0.0549 | 0.0989 | 0.179 |
| O=C(O)c1nn(Cc2ccc(Cl)cc2Cl)c2ccccc12 [Lonidamine] | 0.0325 | 0.0863 | 0.132 | 0.173 | 0.0882 | 0.147 | 0.167 | 0.244 |
| C[C@]12CCC(=O)C(O)=C1CC[C@@H]1[C@@H]2CC[C@]2(C)C(=O)CC[C@@H]12 [Formestane] | -0.06 | -0.00612 | 0.0406 | 0.141 | -0.0681 | -0.018 | 0.0247 | 0.18 |
| Cn1cc(C2=C(c3cn(C4CCN(Cc5ccccn5)CC4)c4ccccc34)C(=O)NC2=O)c2ccccc21 | -0.0756 | -0.00933 | 0.0275 | 0.128 | -0.0807 | -0.0188 | 0.0211 | 0.21 |
| N[C@@H](Cc1ccc(N(CCCl)CCCl)cc1)C(=O)O [Melphalan] | 0.0197 | 0.0283 | 0.0541 | 0.143 | 0.00364 | 0.0898 | 0.0598 | 0.0846 |
| CC(=O)Nc1ccc(OC[C@](C)(O)C(=O)Nc2ccc([N+](=O)[O-])c(C(F)(F)F)c2)cc1 [Andarine (GTX-007)] | 0.0713 | 0.12 | 0.151 | 0.162 | -0.0087 | 0.0374 | 0.0839 | 0.127 |
